# Measurements from PubChem BioAssay (Tox21).
# Results filed as inconclusive are left out. A call without a number means that no potency is given here. Activity calls are given as the source filed them. Calls come from the whole dose curve; as a rule, active = well fitted activation curve with a large enough effect in the repeat runs; inconclusive = weak or mixed curves, or effect the other way; inactive = no such curve, though single readings can be large or run the other way.
# Experiment: qHTS assay to identify small molecule agonists of the retinoic acid receptor (RAR) signaling pathway (AID 1159553)
# Details: C3RL4 RARE luciferase reporter, agonist, 6 h; series mostly up to 73.3 µM
# From the text: National Center for Advancing Translational Sciences [NCATS] NIH Chemical Genomics Center [NCGC] U.S. Environmental Protection Agency [EPA] National Institutes of Environmental Health Sciences [NIEHS] National Toxicology Program [NTP] Assay overview: All-trans Retinoic acid (atRA) is the potent natural metabolite of retinol and plays an important role in normal embryonic development and maintenance of cellular phenotype in adult animals. atRA is the activating ligand for the retinoic acid receptors (RARs) which form heterodimers with retinoid X receptors (RXRs) on the retinoic acid response element (RARE). Through activation of the RAR/RXRs nuclear receptors, atRA regulates the transcription of a large number of protein-coding genes and regulatory RNAs. Intracellular levels of atRA are controlled by the retinol signaling pathway (RSP) that regulates the biosynthesis and catabolism of atRA to maintain physiological levels. Chemicals that interfere with the RSP can cause abnormal intracellular levels of atRA and therefore are potential developmental toxicants. To assess compounds for the potential adverse effect on embryonic development through interfering with retinol signaling, a cell-based RARE luciferase reporter gene assay was used. C3RL4 cell line (OARSA/CFSAN/FDA, Laurel, MD) was used to screen Tox21 10K compound library for identifying activators of the RSP.
# Assay Protocol Summary: C3RL4 cells were seeded at 1,000/well in 5 uL of assay medium into white solid 1,536-well tissue culture plates (Greiner Bio-One North America Inc. Monroe, NC) using a Multidrop Combi (Thermo Scientific, Waltham, MA) dispenser. After incubation at 37 C and 5% CO2 for an overnight, 23 nL of compounds dissolved in DMSO, positive control or DMSO only were transferred by a Pintool station (Kalypsys, San Diego, CA). After 6 hr incubation at 37 C and 5% CO2, 5 uL of Amplite Luciferase reagent (AAT Bioquest Inc. Sunnyvale, CA) was added to each assay plate using a Flying Reagent Dispenser (FRD) (Aurora Discovery, San Diego, CA). Luminescence was quantified on a ViewLux plate reader (PerkinElmer, Waltham, MA) after 30 min incubation at room temperature.
# Potency is the fitted concentration of half-maximal effect.
row,SMILES,Potency
1,Cc1cc(C)c(C(=O)O)c(C)c1,inactive
2,CC1(C)[C@H]2CC[C@](C)(C2)[C@H]1O,inactive
3,CCN1CCCC1CN (stereo not given),inactive
4,O/N=C/C=N/O,inactive
5,CCCCCc1cccc(=O)o1,inactive
6,COC(=O)/C=C\C(=O)O,inactive
7,C=CCCCCCCCC,inactive
8,CCCC(=O)OC/C=C(\C)CCC=C(C)C,inactive
9,COc1c2occc2c(OC)c2c(=O)cc(C)oc12,inactive
10,COC(=O)c1cccc(Cl)c1,inactive
11,COC(C)(OC)OC,inactive
12,[O]=[Mo](=[O])=[O],inactive
13,N[C@@H](CSCCCO)C(=O)O,inactive
14,C/C(=C1\CCOC(=O)S1)N(C=O)Cc1cnc(C)nc1N,inactive
15,O=C(O)[C@H](O)c1ccccc1,inactive
16,Cc1ccccc1C(N)=O,inactive
17,O=C(O)CONC(=O)c1ccccc1,inactive
18,CCOc1cccc(N)c1,inactive
19,CC(=O)O[Si](C)(OC(C)=O)OC(C)=O,inactive
20,C[Si]1(C)O[Si](C)(C)O[Si](C)(C)O[Si](C)(C)O[Si](C)(C)O1,inactive

row,SMILES,Potency
1,CCCCOC(=O)[C@H](C)O,inactive
2,O=C(Cl)c1ccccc1[N+](=O)[O-],inactive
3,O=C(CCCl)NCCc1ccccc1,inactive
4,CC(C)NCC(O)c1ccc2ccccc2c1 (stereo not given),inactive
5,CNCCS(=O)(=O)O,inactive
6,CO/N=C(/C(=O)N[C@@H]1C(=O)N2C(C(=O)[O-])=C(C[n+]3ccn4ncccc43)CS[C@H]12)c1nsc(N)n1,inactive
7,Cn1nnc2c(C(N)=O)ncn2c1=O,inactive
8,CC(N)CCCC(C)(C)O (stereo not given),inactive
9,CCCCOCCOC(=O)COc1ccc(Cl)cc1Cl,inactive
10,c1ccc(B(c2ccccc2)c2ccccc2)cc1,54.4 µM (active)
11,CCC(=O)CC,inactive
12,CSc1cnccn1,inactive
13,CC(S)C(C)S (stereo not given),inactive
14,CCCSSCCC,inactive
15,Cc1c(N)cccc1Cl,inactive
16,Fc1ccccc1,inactive
17,CC1CC(=O)CC(C)(C)C1 (stereo not given),inactive
18,CCCCCC(C)O (stereo not given),inactive
19,CN(C)CC/C=C1/c2ccccc2COc2ccc(CC(=O)O)cc21,inactive
20,C/C(CC(C)C)=N\O,inactive
